# Assay outcomes from PubChem.
# Most compounds without a hit are left out; they make up all but 12% or so of the library.
# JMJD2A Tudor = inhibitors of human JMJD2A Tudor domain; AID 504339; O75164; Potency, µM (top dose mostly 114 µM), for the others: at the top dose activity change, negative = inhibition, most hits filed as inhibitors; 390,000 compounds, 4.4% hits; AlphaScreen JMJD2A-Tudor / H3K4me3 peptide binding; note: % is set by controls: 0 for no effect and ±100 for the full control effect; nearly all actives have a fitted effect of over 50% in size
# L3MBTL1 inh = inhibitors of human L3MBTL1; AlphaScreen L3MBTL1–H3K9me1 peptide binding; Potency, µM (series often up to 57.1 µM), for the others: top-dose activity, negative = inhibition, usual class: inhibitors; 230,000 compounds, 0.66% hits; AID 485360; note: % is set by controls: 0 for no effect and ±100 for the full control effect; nearly all actives have a fitted effect of over 60% in size
#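 L3MBTL1 (50 nM) pre-complexed 30 min with biotinylated H3(1-15)K9me1 peptide (75 nM), then compounds added for 30 min at room temperature; AlphaScreen streptavidin donor/nickel chelate acceptor beads (10 ug/mL final) read after 30 min dark incubation.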
# Sfp PPTase inh = Sfp phosphopantetheinyl transferase inhibition. Biochemical Sfp PPTase activity, qHTS. 310,000 compounds, 3.5% hits. AID 1490. Q9F4F7. Potency, µM, without a hit: largest response in the series, negative = inhibition, hits mostly inhibitors;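 note: the enzyme is Sfp with the accession as filed and its product quenches rhodamine fluorescence; 0% = enzyme reaction without inhibitor and -100% = no enzyme wells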
#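 With Hepes-Na pH 7.6 buffer containing 10 mM MgCl2, Sfp (15 nM) modified BHQ-2-YbbR (12.5 uM) using rhodamine-CoA (5 uM). Two reads 30 minutes apart at 525/598 nm yielded each well's rate.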
# G9a block = G9a (human) methyltransferase inhibition | G9a H3K9 monomethylation, AlphaScreen, 2 h | Q96KQ7 | AID 504332 | 350,000 compounds, 8.8% hits | Potency, µM (series often up to 102 µM), for the others: top-dose activity, negative = inhibition, usual class: inhibitors; note: % is set by controls: 0 for no effect and ±100 for the full control effect; nearly all actives have a fitted effect of over 75% in size
# Target sequence (Q96KQ7 913-1193 limits assumed): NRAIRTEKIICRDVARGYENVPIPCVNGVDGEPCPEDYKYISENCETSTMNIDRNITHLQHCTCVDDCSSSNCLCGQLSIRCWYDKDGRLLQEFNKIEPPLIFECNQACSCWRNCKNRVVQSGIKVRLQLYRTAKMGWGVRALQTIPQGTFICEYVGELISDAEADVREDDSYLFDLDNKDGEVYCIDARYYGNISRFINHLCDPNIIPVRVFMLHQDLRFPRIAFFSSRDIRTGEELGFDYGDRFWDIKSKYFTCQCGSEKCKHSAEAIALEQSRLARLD
#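 Compounds were preincubated with 20 nM G9a for 15 min, after which biotinylated H3K9 peptide (500 nM) and SAM (20 uM) started a 2 h room-temperature reaction. Monomethylated product was quantified by antibody-based AlphaScreen chemiluminescence.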
# HP1b chromo inh = inhibitors of HP1-beta chromodomain binding to methylated histone tails; AlphaScreen HP1-beta / biotin-H3K9me3 peptide binding; AID 540317; P83916; Potency, µM (highest dose often 114 µM), without a hit: at the top dose activity change, negative = inhibition, usual class: inhibitors; 390,000 compounds, 0.56% hits; note: nearly all actives have a fitted effect of over 70% in size
# Target sequence (P83916 whole entry, looked up): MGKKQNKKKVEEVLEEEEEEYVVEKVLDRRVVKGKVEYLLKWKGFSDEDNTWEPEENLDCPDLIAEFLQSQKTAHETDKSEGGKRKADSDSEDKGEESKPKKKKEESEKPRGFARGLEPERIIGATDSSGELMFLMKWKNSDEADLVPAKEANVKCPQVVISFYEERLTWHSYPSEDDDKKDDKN
#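 AlphaScreen: HP1-beta (50 nM) preformed 30 min with biotin-H3(1-18)K9me3 peptide (50 nM) in PBS pH 7.4, 0.01% Tween-20. Compound added for 30 min at RT, then streptavidin donor/nickel chelate acceptor beads (10 ug/mL) for 30 min.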
# BAZ2B block = inhibitors of human BAZ2B bromodomain; Q9UIF8; AlphaScreen BAZ2B-H3K14Ac peptide displacement; Potency, µM (series often up to 114 µM), inactives show at the top dose activity change, negative = inhibition, hits mostly inhibitors; 360,000 compounds, 4.4% hits; AID 504333; note: % is set by controls: 0 for no effect and ±100 for the full control effect; nearly all actives have a fitted effect of over 60% in size
#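 AlphaScreen displacement: compounds (up to 110uM) incubated 30 min at room temperature with a preformed 50 nM BAZ2B/50 nM biotinylated H3K14Ac peptide complex in PBS pH 7.4 with Tween-20. Donor and acceptor beads at 10 ug/mL final added, 20 min light-protected before reading.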
# Numbers without * were called inactive; u = inconclusive; x = no result given; [ ] = remark or other dose. Calls come from the whole dose curve; as a rule, active = well fitted curve in the direction sought with a large enough effect; inconclusive = small, poorly fitted or top-dose-only effect, or another doubt; inactive = no such curve, though single readings can be large; an effect the other way counts as inactive or inconclusive. Potency is the fitted concentration of half-maximal effect.
SMILES,JMJD2A Tudor,L3MBTL1 inh,Sfp PPTase inh,G9a block,HP1b chromo inh,BAZ2B block
CCc1cccc(CC)c1NC(=O)CN1CCN(S(=O)(=O)c2ccccc2)CC1,-10%,x,5%,45µM*,8%,-15%
CC(C)C1C(C#N)=C(N)SC(N)=C1C#N,18%,-11%,u,14µM*,41%,-38%
O=C1C2=C(NC(=S)NC2c2ccc(Cl)cc2)NC(c2ccc(Cl)cc2)N1c1ccc(Cl)cc1 (configuration not stated),u,-12%,u,50µM*,18%,u
O=C(N/N=C1/CCS(=O)(=O)c2ccc(F)cc21)c1ccccn1,13µM*,x,-92%,11%,41%,20µM*
C=CCn1cn[nH]c1=S,u,-2%[11.4 µM],u,13µM*,43%,u
CC(C)(C)C(=O)NCC(c1ccc2c(c1)OCO2)N1CCOCC1 (configuration not stated),-5%,x,x,-2%[59 µM],17%[57 µM],-5%
COc1ccc(/C=N\NC(=O)c2sccc2C)cc1Cn1nc(C)cc1C,-23%,x,1%,30%,20%,-27%
COc1cc(/C=N/n2c(=S)[nH]nc(C)c2=O)cc([N+](=O)[O-])c1O,u,-11%,14µM*,11%,37%,-19%
C=CCCN(C(C)C(=O)OC)S(=O)(=O)c1ccccc1Br (configuration not stated),2%,x,7%,x,61%,x
OCc1cccc(Cl)c1Cl,x,x,-8%,x,x,x
CCc1nn(CC(=O)N2CCN(c3cccc(C)c3)C(C)C2)c(=O)c2cc3sccc3n12 (configuration not stated),-24%,x,x,u,39%,22%
O=C(O)c1cc([N+](=O)[O-])ccc1NCc1ccccn1,79µM*,-1%,x,23%[2.33 µM],27%,79µM*
COc1ccc(CCn2c(-n3nc(C)cc3C)nc3c2c(=O)[nH]c(=O)n3C)cc1,3.2µM*,x,x,x,-14%,x
CCOC(=O)c1sc(N2C(=O)C(O)=C(C(=O)c3ccco3)C2c2cccc([N+](=O)[O-])c2)nc1C (configuration not stated),u,x,u,45µM*,-3%,u
CC(C)C(CCNC(=O)CN1C(=O)c2ccccc2C1=O)c1ccco1 (configuration not stated),-19%,x,10%,-26%[59 µM],34%,-2%
Cc1nc(C)c(N)c(=O)[nH]1,-9%[11.4 µM],32%,5%,50µM*,29%,-28%
Cc1ccc(C(C)(O)CS(=O)(=O)Cc2ccccc2Cl)cc1 (configuration not stated),-2%,x,-18%,45µM*,56%,5%
CCc1ccc(C2CC(c3ccccc3Cl)Nc3nc(N)nn32)cc1 (configuration not stated),-26%,-13%,-5%,11µM*,31%,-13%
Fc1ccc(N2CCN(c3nc(CN4CCOCC4)nc4scc(-c5ccccc5)c34)CC2)cc1,45µM*,16µM*,-15%,8.9µM*,u,11µM*
O=C(NNS(=O)(=O)c1ccccc1[N+](=O)[O-])c1cccc(Cl)c1,28µM*,9%,-3%,u,23%,-8%
COC(=O)c1nnc(N[C@@H](Cc2c[nH]c3ccccc23)C(=O)OC)nc1C(=O)OC,x,x,-6%,x,x,x
COc1cnc(-c2ccccn2)nc1Sc1ccc(Cl)cc1,u,-9%,-2%,23%,24%,-6%
Oc1cccc(/C=N/Nc2cc(N3CCCC3)nc(N3CCCC3)n2)c1,56µM*,-11%,-19%,-9%[59 µM],u,45µM*
Cn1c(O)c(N=Nc2ccc(F)cc2)c2ccccc21,-31%,-22%,-27%,25µM*,u,-3%
Cc1nc2c3ccccc3nc(NNC(=O)CCC(=O)N3CCN(c4cccc(Cl)c4)CC3)n2n1,-14%,x,x,26%[59 µM],73%,11%
SMILES,JMJD2A Tudor,L3MBTL1 inh,Sfp PPTase inh,G9a block,HP1b chromo inh,BAZ2B block
Cc1noc(/C=C/c2cccs2)c1S(=O)(=O)N1CCC(C(=O)NCc2ccccc2Cl)CC1,-7%,x,x,5%[59 µM],12%,x
NC(=O)c1ccccc1N/C=C1\CCCCC1=O,-25%,0%,22%,u,40%,u
CCCCNS(=O)(=O)c1ccc2nc(-c3cccnc3)cc(C(=O)NCCC)c2c1,7%,x,x,2%[59 µM],14%,7%
O=C(O)CSc1cc(NS(=O)(=O)c2ccc(Cl)cc2)c2ccccc2c1O,25µM*,x,10µM*,4µM*,20µM*,50µM*
Cc1cc(C(=O)N/N=C/c2ccc(-c3ccc([N+](=O)[O-])cc3Cl)o2)n[nH]1,u,x,-20%,50µM*,20%,79µM*
N#Cc1c(-c2ccc(Cl)cc2)cc(-c2ccccc2)nc1SCC(=O)O,-26%,1%,-14%,u,46%,56µM*
CCOc1cc(/C=N/n2c(C)nnc2C)ccc1O,-5%,-7%,20%,-2%,37%,-1%
CCN(CC)C(=O)CC(c1ccc(N(C)C)cc1)c1c(OC)cc(OC)c2c(-c3ccccc3)cc(=O)oc12 (configuration not stated),32µM*,x,-3%,-46%[12.7 µM],u,20µM*
Cc1cccc(NC(=O)Cn2nc(C)c3nn(-c4ccc(Cl)cc4)c(C)c3c2=O)c1C,-14%,x,x,2%[59 µM],27%[57 µM],2%
O=c1cc(-c2ccccc2)oc2cc(O)cc(O)c12,-25%,x,6%,-3%[21.5 µM],16%,x
CC(=O)Nc1ccc(NC(=O)C2Cc3ccccc3N2C(=O)c2ccccc2)cc1 (configuration not stated),-11%,x,x,4%[59 µM],13%,-3%
Cc1ccccc1-n1c(-c2ccoc2C)n[nH]c1=S,7.9µM*,0%,-13%,2.2µM*,5%,0%
O=C1NC(=S)S/C1=C\c1cccc([N+](=O)[O-])c1,-28%,x,x,x,8%,x
CCCN1CCCc2ccccc21,-35%,x,3%,22µM*,12%,u
O=C(N/N=C\c1c(O)ccc2ccccc12)c1ccc(O)cc1,u,-5%,-7%,x,0%,-5%
